Our source for the outcome values is PubChem BioAssay (NCATS).

Calls of active or inactive are those of the source. Calls follow the shape of the dose curve; as a rule, active = well fitted curve in the direction sought with a large enough effect (not every such curve was filed as active); inconclusive = small, poorly fitted or top-dose-only effect, or effect the other way, or another doubt; inactive = no such curve, though single readings can be large or run the other way.

The target in the test is Pyruvate kinase PKM (Homo sapiens) (UniProt P14618). Put plainly: qHTS Assay for Activators of Human Muscle Pyruvate Kinase (AID 954). The note with it: purified human muscle pyruvate kinase, luciferase-coupled luminescence, 1 h; series mostly up to 57.5 µM. The procedure, abridged: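 Reaction: 0.1 nM purified PKM2 with 0.5 mM phosphoenolpyruvate and 0.1 mM ADP, room temperature, 1 h. Readout: luciferase-based ATP luminescence after stop reagent. Activators judged against a 0.3 nM enzyme column.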
Chain of Pyruvate kinase PKM (Homo sapiens) (P14618 whole entry, looked up): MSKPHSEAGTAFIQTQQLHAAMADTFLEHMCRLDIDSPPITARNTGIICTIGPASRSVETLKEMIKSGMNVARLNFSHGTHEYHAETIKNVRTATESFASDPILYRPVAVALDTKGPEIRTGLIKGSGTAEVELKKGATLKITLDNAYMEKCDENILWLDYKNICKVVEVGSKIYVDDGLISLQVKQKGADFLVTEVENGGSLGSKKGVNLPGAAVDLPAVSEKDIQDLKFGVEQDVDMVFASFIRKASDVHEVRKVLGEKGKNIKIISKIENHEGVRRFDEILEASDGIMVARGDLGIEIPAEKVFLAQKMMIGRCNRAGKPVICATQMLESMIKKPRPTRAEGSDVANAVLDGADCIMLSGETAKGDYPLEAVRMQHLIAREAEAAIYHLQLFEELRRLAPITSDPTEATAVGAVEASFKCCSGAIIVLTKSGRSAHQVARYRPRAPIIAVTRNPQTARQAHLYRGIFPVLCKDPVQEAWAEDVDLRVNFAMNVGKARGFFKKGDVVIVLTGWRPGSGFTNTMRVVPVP
In the case of `CN(C)CCCN1c2ccccc2CCc2ccccc21`, the compound was classed as inactive.

Take `CC(=O)OCC(=O)[C@@]1(O)CC[C@H]2[C@@H]3CCC4=CC(=O)CC[C@]4(C)[C@H]3C(=O)C[C@@]21C`: the result was inactive.

In the case of `OCCN1CCN(CCCN2c3ccccc3Sc3ccc(Cl)cc32)CC1`, the call was inactive.

`CNCCCC1c2ccccc2C=Cc2ccccc21`: the call was inactive.

On to `CN(C)CCCN1c2ccccc2Sc2ccc(Cl)cc21`, for which the compound was classed as inactive.

In the case of `NC1CCN(c2cccc(Cl)n2)CC1`, the call was inactive.

Regarding `COc1ccc(Cl)cc1C(=O)NCCc1ccc(S(=O)(=O)NC(=O)NC2CCCCC2)cc1`, the result was inactive.

Regarding `CC1=C(CC(=O)O)c2cc(F)ccc2/C1=C\c1ccc(S(C)(=O)=O)cc1`, the result was inactive.

Regarding `OCc1cc(C(O)CNCCCCCCOCCCCc2ccccc2)ccc1O` (configuration not stated), the result was inactive.

Consider `CC(C)C(=O)c1c(C(C)C)nn2ccccc12`, for which the result was inactive.

As for `CC(C)NC[C@H](O)c1ccc(O)c(O)c1`, the result was inactive.

On to `CCN(CC)CCOC(=O)C1(C2CCCCC2)CCCCC1`, for which the outcome was inactive.

As to `COC(=O)C1=C(C)NC(C)=C(C(=O)OC)C1c1ccccc1[N+](=O)[O-]`, the compound was called inactive.

On to `C[C@]12CC[C@@H]3c4ccc(O)cc4CC[C@H]3[C@@H]1CCC2=O`, for which the outcome was inactive.

In the case of `CCCn1cnc2c1c(=O)n(CCCCC(C)=O)c(=O)n2C`, the compound was called inactive.

Take `CCCCCCCCCCCCCCCC(=O)NCCO`: the outcome was inactive.

For `C#CCN(C)Cc1ccccc1`, the compound was called inactive.

Turning to `N=c1c[n+](N2CCOCC2)[n-]o1`, the call was inactive.

Turning to `Nc1cc(=O)[nH]c(N)n1`, the compound was classed as inactive.

Regarding `CC1=C(CC(=O)O)c2cc(F)ccc2/C1=C\c1ccc(S(C)=O)cc1` (configuration not stated), the compound was called inactive.

`C=Cc1c(C)c2cc3[nH]c(cc4nc(cc5nc(cc1[nH]2)C(C)=C5CCC(=O)O)C(CCC(=O)O)=C4C)c(C)c3C=C`: the outcome was inactive.

For `CCN(CC)CCNC(=O)c1cc(Cl)c(N)cc1OC`, the compound was classed as inactive.
